The values below come from PMC4081100, “A DNA-binding-site landscape and regulatory network analysis for NAC transcription factors in Arabidopsis thaliana”.

Holding throughout (assay): universal protein binding microarray (PBM); transcription factors of Arabidopsis thaliana; high values mean tight binding
Test [1] concerns the target T1, GST-ANAC092(1-176) (Arabidopsis thaliana, UniProt Q9FKA0 1-176).
T1 sequence: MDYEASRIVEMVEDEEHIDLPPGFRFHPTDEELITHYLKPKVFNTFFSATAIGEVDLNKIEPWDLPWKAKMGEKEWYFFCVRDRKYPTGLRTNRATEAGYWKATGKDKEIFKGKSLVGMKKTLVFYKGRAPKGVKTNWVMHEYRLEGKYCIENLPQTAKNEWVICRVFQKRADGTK
The note with it: protein: recombinant; tags: GST; chain copies: 2; dsDNA, one strand shown. The gist of the method: (§1)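 Binding is expressed as the normalised enrichment score (E-score). Proteins carrying a GST tag, whether NAC-domain, full-length or DNA-binding-domain forms, were induced in cells, and zinc acetate was added for zinc-finger proteins. After purification on glutathione–Sepharose 4B and quantification by A280 or anti-GST western blot, each was applied in duplicate at 200 to 500 nM final to custom all-10-mer Agilent 4 × 180K arrays made double-stranded by primer extension. Gapped and ungapped 8-mers were scored.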

The target of test [2] is T2, GST-ANAC019 NAC domain (Arabidopsis thaliana, UniProt Q9C932 14-162).
T2 sequence: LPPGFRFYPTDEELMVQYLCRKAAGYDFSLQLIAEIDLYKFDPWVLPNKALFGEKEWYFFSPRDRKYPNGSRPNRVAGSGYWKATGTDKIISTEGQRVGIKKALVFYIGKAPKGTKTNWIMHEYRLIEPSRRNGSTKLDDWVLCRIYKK
The note with it: protein: recombinant; tags: GST; chain copies: 2; dsDNA, one strand shown. The gist of the method: as §1

Test [3] addresses T3, GST-ANAC055(1-171) (Arabidopsis thaliana, UniProt Q9LDY8 1-171).
T3 sequence: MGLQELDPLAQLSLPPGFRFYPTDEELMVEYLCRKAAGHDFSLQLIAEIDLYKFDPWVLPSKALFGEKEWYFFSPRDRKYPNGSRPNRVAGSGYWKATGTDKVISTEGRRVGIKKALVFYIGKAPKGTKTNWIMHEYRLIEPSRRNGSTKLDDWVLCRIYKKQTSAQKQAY
The settings on record: protein: recombinant; tags: GST; chain copies: 2; dsDNA, one strand shown. The gist of the method: as §1

In test [4] the target is T4, GST-ATAF1 NAC domain (Arabidopsis thaliana, UniProt Q39013 7-158).
T4 sequence: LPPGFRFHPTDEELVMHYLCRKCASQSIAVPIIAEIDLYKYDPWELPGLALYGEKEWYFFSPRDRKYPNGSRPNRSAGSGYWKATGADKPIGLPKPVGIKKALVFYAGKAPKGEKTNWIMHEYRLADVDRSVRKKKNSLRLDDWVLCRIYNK
The note with it: protein: recombinant; tags: GST; chain copies: 2; dsDNA, one strand shown. The procedure, abridged:
as §1

The target of test [5] is T5, GST-ANAC092(1-285) full length (Arabidopsis thaliana, UniProt Q9FKA0 1-285).
T5 sequence: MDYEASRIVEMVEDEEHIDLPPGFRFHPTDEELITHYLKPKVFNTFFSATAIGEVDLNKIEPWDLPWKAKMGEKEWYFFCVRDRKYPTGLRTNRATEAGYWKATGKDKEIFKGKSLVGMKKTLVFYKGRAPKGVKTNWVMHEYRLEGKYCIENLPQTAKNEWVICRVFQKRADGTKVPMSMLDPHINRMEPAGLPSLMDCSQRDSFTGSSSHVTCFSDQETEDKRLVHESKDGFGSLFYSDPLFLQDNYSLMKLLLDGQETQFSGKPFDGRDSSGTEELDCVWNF
The note with it: protein: recombinant; tags: GST; chain copies: 2; dsDNA, one strand shown. The procedure, abridged: as §1

Test [6] has as its target T6, GST-NAP(1-166) (Arabidopsis thaliana, UniProt O49255 1-166).
T6 sequence: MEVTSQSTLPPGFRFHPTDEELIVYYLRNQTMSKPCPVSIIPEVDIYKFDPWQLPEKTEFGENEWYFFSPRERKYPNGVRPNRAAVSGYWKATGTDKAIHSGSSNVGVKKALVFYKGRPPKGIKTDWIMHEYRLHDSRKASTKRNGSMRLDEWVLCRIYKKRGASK
The note with it: protein: recombinant; tags: GST; chain copies: 2; dsDNA, one strand shown. The gist of the method: as §1

Test [7] has as its target T7, GST-NST2(1-184) (Arabidopsis thaliana, UniProt Q9M274 1-184).
T7 sequence: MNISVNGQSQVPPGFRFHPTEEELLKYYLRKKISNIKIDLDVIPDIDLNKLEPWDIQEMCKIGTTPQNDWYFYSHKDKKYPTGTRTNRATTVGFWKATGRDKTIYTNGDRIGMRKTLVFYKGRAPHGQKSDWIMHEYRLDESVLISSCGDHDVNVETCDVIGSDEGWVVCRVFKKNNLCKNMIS
The note with it: protein: recombinant; tags: GST; chain copies: 2; dsDNA, one strand shown. The gist of the method: as §1

Test [8] concerns the target T8, GST-SND1(1-203) (Arabidopsis thaliana, UniProt Q9LPI7 1-203).
T8 sequence: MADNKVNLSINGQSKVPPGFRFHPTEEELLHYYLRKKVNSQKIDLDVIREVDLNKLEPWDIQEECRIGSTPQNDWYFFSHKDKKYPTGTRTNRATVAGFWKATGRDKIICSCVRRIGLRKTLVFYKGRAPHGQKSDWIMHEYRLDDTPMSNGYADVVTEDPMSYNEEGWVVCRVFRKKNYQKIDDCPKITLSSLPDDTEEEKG
The settings on record: protein: recombinant; tags: GST; chain copies: 2; dsDNA, one strand shown. The procedure, abridged:
as §1

In test [9] the target is T9, GST-VND3 NAC domain (Arabidopsis thaliana, UniProt Q9FH59 12-162).
T9 sequence: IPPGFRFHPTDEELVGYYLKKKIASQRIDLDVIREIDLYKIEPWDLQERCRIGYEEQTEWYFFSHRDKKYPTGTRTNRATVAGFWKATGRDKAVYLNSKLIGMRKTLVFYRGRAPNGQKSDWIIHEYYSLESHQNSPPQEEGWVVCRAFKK
The settings on record: protein: recombinant; tags: GST; chain copies: 2; dsDNA, one strand shown. The gist of the method:
as §1

For test [10], the target named is T10, GST-VND7 NAC domain (Arabidopsis thaliana, UniProt Q9C8W9 9-158).
T10 sequence: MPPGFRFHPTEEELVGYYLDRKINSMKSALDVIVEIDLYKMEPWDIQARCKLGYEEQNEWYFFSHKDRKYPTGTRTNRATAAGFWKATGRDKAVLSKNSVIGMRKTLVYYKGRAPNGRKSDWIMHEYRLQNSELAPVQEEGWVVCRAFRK
The settings on record: protein: recombinant; tags: GST; chain copies: 2; dsDNA, one strand shown. The procedure, abridged:
as §1

In test [11] the target is GST-WRKY1(266-371) (Arabidopsis thaliana, UniProt Q9SI37 266-371). The settings on record: protein: recombinant; tags: GST; dsDNA, one strand shown. The procedure, abridged: as §1
Sequence of GST-WRKY1(266-371) (Q9SI37 266-371): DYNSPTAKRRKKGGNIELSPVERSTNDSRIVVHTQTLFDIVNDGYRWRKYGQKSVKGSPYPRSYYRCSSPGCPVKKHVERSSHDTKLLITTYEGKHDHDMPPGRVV
Test [12] deals with GST-NTL6(1-168) (Arabidopsis thaliana, UniProt Q9SCK6 1-168). The note with it: protein: recombinant; tags: GST; chain copies: 2; dsDNA, one strand shown. The procedure, abridged: as §1
Sequence of GST-NTL6(1-168) (Q9SCK6 1-168): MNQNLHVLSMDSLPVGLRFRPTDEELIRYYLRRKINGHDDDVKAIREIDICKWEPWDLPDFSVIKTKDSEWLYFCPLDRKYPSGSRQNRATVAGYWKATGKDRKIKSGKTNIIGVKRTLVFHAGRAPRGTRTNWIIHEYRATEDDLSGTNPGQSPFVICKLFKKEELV
In test [13] the target is T11, GST-NTL8 NAC domain (Arabidopsis thaliana, UniProt Q9XIN7 14-156).
T11 sequence: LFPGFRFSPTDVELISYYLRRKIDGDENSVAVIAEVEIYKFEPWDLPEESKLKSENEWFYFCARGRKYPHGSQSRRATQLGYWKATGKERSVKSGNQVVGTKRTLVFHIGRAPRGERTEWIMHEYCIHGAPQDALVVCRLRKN
The note with it: protein: recombinant; tags: GST; chain copies: 2; dsDNA, one strand shown. The gist of the method: as §1

Take GTCAACAC: the binding signal in [1] is 0.238 E-score; in test [2] it was 0.138 E-score; in [3], 0.173 E-score; in [4] it was 0.092 E-score; in test [5] it was 0.23 E-score; in [6], 0.163 E-score. The binding signal was 0.134 E-score in test [7]; 0.134 E-score in test [8]; 0.133 E-score in [9]; 0.154 E-score in test [10]; 0.478 E-score in test [11].

In the case of GACGTAAA, the binding signal in test [1] was found to be 0.355 E-score; in test [2] it was 0.298 E-score; in test [3] it was 0.256 E-score; in test [4], 0.365 E-score; in [5], 0.399 E-score; in [6], 0.311 E-score. For the same sequence, the binding signal in [7] amounted to 0.333 E-score; in [8] it was 0.431 E-score; in [9], 0.329 E-score; in test [10] it was 0.204 E-score; in test [11], 0.0785 E-score.

As to GTCGCGTA, the binding signal is 0.307 E-score in [1]; 0.0763 E-score in [12]; 0.195 E-score in test [4]; 0.414 E-score in [5]; 0.171 E-score in test [6]; 0.109 E-score in test [7]. In addition, the binding signal in test [8] amounted to 0.422 E-score; in test [9] it was 0.102 E-score; in [10], 0.233 E-score; in test [11] it was 0.145 E-score.

Regarding ACACGACA, the binding signal in test [1] came to 0.421 E-score; in test [12], 0.0953 E-score; in test [2], 0.452 E-score; in [3], 0.438 E-score; in test [4], 0.339 E-score; in [5] it was 0.417 E-score. The binding signal stood at 0.36 E-score in test [6]; 0.19 E-score in test [7]; 0.0912 E-score in [13]; 0.14 E-score in test [8]; 0.399 E-score in test [9]; 0.424 E-score in [10]. The binding signal in [11] stood at 0.0821 E-score.

Regarding ATAAGTAA, the binding signal in test [1] is 0.318 E-score; in [12], 0.434 E-score; in [3], 0.181 E-score; in [4], 0.246 E-score; in test [5], 0.363 E-score; in [7], 0.29 E-score. Moreover, the binding signal in test [13] is 0.167 E-score; in test [8] it was 0.311 E-score; in test [9], 0.264 E-score; in [10], 0.18 E-score; in test [11] it was 0.142 E-score.

On to CTACGTCA, for which the binding signal in test [1] was found to be 0.0986 E-score; in [2], 0.133 E-score; in test [3], 0.129 E-score; in [4], 0.166 E-score; in [5], 0.318 E-score; in [6], 0.148 E-score. In addition, the binding signal came out at 0.31 E-score in test [7]; 0.452 E-score in test [8]; 0.144 E-score in test [9]; 0.176 E-score in test [10]; 0.137 E-score in test [11].

In the case of GAGACGTA, the binding signal amounted to 0.194 E-score in test [1]; 0.432 E-score in test [2]; 0.395 E-score in test [3]; 0.411 E-score in test [4]; 0.331 E-score in test [5]; 0.396 E-score in test [6]. Further, the binding signal amounted to 0.236 E-score in test [7]; 0.322 E-score in test [8]; 0.418 E-score in test [9]; 0.413 E-score in test [10]; 0.0734 E-score in test [11].
